The results in this text go back to PubChem BioAssay (Tox21).

Where “and” joins values, the source holds several entries; their conditions need not be identical. Identical values can stand only once. Inconclusive results are not listed. Entries that show only a call come without a potency. Where a structure was tested more than once in an assay, its records may differ in their call. Calls of active or inactive are those of the source. Calls follow the shape of the dose curve; as a rule, active = well fitted activation curve with a large enough effect in the repeat runs; inconclusive = weak or mixed curves; inactive = flat fitted curve, though single readings scatter.
Potency is read from the fitted curve at half-maximal effect.

This test in a line: A CellTox Green Cytotoxicity Assay to monitor cytotoxicity in HEK293 cells - 40 hour (AID 1224871). Also: nearly all actives have a fitted effect of over 45% in size. The following applies: CellTox Green fluorescence; series mostly up to 76.8 µM. From the text: National Center for Advancing Translational Sciences [NCATS]
NIH Chemical Genomics Center [NCGC]
U.S. Environmental Protection Agency [EPA]
National Institutes of Environmental Health Sciences [NIEHS]
National Toxicology Program [NTP]
Cell-based models are critical for drug discovery. Determining the natural cytotoxic effects resulting from test compounds is an essential research activity. A CellTox Green Cytotoxicity Assay to monitor cytotoxicity in real time of continues cell culture during 40 hours of the compound treatment was used to screen Tox21 10K library compounds in Hek293 cells. CellTox Green Cytotoxicity Assay is a nonlytic, homogeneous, biofluorescent method to measure cytotoxicity in cell culture after experimental manipulation. The assay system uses a proprietary asymmetric cyanine dye that is excluded from viable cells but preferentially stains the dead cell's DNA. […] Viable cells produce no appreciable increases in fluorescence. Therefore, the fluorescence signal produced by the binding interaction with dead cell DNA is proportional to cytotoxicity.
The mixture of Hek293 cell suspension and reagents were dispensed at 600cells/6 ul/well in 1536-well tissue culture treated black solid bottom plates using a Multidrop dispenser. After the assay plates were incubated at a 37 C/5% CO2 incubator for 5 hours, 23 nL of compounds dissolved in DMSO, positive and negative controls was transferred to the assay plate by a pintool work station. The plates were incubated at 37 C for 40 hours. The fluorescence intensity were measured at 0h, 8h, 16h, 24h, 32h and 40h time points using ViewLux plate reader during compound treatment.
On to `C=CC(C)(CCC=C(C)C)OC=O` (stereo not given), for which the Potency result is “inactive”.

As to `O=S(=O)(O)c1ccccc1/C=C/c1ccc(-c2ccc(/C=C/c3ccccc3S(=O)(=O)O)cc2)cc1`, the Potency result is “inactive”.

`C#C[C@]1(OC(C)=O)CC[C@H]2[C@@H]3CCC4=C/C(=N/O)CC[C@@H]4[C@H]3CC[C@@]21CC`: the Potency entry was “inactive”.

`CC[N+](CC)(CC)CCOc1ccc(/C=C/c2ccccc2)cc1`: the Potency is 6.01 µM (active).

In the case of `[Cu+]`, the Potency entry is “inactive”.

As to `CCCCC(CC)CN1CN(CC(CC)CCCC)CC(C)(N)C1` (stereo not given), the Potency is 10.7 µM (active).

Consider `CNc1ccc([N+](=O)[O-])cc1`, for which the Potency result is “inactive”.

Consider `Cc1cc(-c2ccc(N=Nc3cc(S(=O)(=O)O)c4ccccc4c3N)c(C)c2)ccc1N=Nc1cc(S(=O)(=O)O)c2ccccc2c1N`, for which the Potency is 49.2 µM (active).

As for `CC1(C)CC(O)CC(C)(C)N1`, the Potency result was “inactive”.

In the case of `CCC(C)n1ncn(-c2ccc(N3CCN(c4ccc(OC[C@H]5CO[C@](Cn6cncn6)(c6ccc(Cl)cc6Cl)O5)cc4)CC3)cc2)c1=O` (stereo not given in full), the Potency result is “inactive”.

As for `CCCCCCCCCCCCCC[N+](C)(C)Cc1ccccc1`, the Potency was 24.9 µM (active) and 19 µM (active) and 15.8 mM (active).

Take `Nc1ccc(C(=O)O)c(O)c1`: the Potency entry is “inactive”.

With `C1CCC(SSC2CCCCC2)CC1`, the Potency result is “inactive”.

For the molecule `c1ccc(C(O[C@@H]2CCCN(CCc3ccc4c(c3)OCO4)C2)c2ccccc2)cc1`, the Potency result was “inactive”.

In the case of `CC(C)=CCC1=C(O)c2ccccc2C(=O)C1=O`, the Potency entry is “inactive”.

As for `CN1CCN2c3ccccc3Cc3ccccc3C2C1` (stereo not given), the Potency result was “inactive”.

Consider `CC(C)(C)C1CCC(=O)CC1`, for which the Potency entry is “inactive”.

For the molecule `O=C(Nc1ccc2c(O)c(N=Nc3ccc(N=Nc4ccc(S(=O)(=O)O)cc4)cc3)c(S(=O)(=O)O)cc2c1)c1ccccc1`, the Potency entry was “inactive”.

For `COc1cccc2c1C(=O)c1c(O)c3c(c(O)c1C2=O)C[C@@](O)(C(C)=O)C[C@@H]3O[C@H]1C[C@H](N)[C@H](O)[C@H](C)O1`, the Potency is 43.9 µM (active) and inactive.

Turning to `CN1CCCCC1CCN1c2ccccc2Sc2ccc(S(C)=O)cc21` (stereo not given), the Potency entry was “inactive”.

Take `OC[C@H]1O[C@H](O[C@H]2O[C@H](CO)[C@@H](O)[C@H](O)[C@H]2O)[C@H](O)[C@@H](O)[C@@H]1O`: the Potency result is “inactive”.

In the case of `CCCCOC(=O)CC`, the Potency entry was “inactive”.

As for `Oc1ccccc1O`, the Potency result is “inactive”.

Turning to `CN(C)CCN1CCN(c2cccc(Cl)c2)C1=O`, the Potency result was “inactive”.

In the case of `CC(CCc1ccccc1)NCC(O)c1ccc(O)c(C(N)=O)c1` (stereo not given), the Potency entry is “inactive”.

For `O=c1c(O)c(-c2ccc(O)cc2O)oc2cc(O)cc(O)c12`, the Potency result is “inactive”.

As to `CCN(CC)c1ccc2c(-c3ccc(S(=O)(=O)O)cc3S(=O)(=O)[O-])c3ccc(=[N+](CC)CC)cc-3oc2c1`, the Potency entry is “inactive”.

`Cc1c(F)c(N2CCNC(C)C2)cc2c1c(=O)c(C(=O)O)cn2C1CC1` (stereo not given): the Potency entry was “inactive”.

In the case of `O=C(Oc1ccccc1)Oc1ccccc1`, the Potency entry is “inactive”.

Regarding `COc1cc2nc(N3CCN(C(=O)c4ccco4)CC3)nc(N)c2cc1OC`, the cytotoxicity increase was 63.2% [at 15.8 µM] (inactive).

Regarding `O=[N+]([O-])c1ccc(O)cc1C(F)(F)F`, the Potency entry is “inactive”.

As to `CCCCCCCCCCCC(=O)OCC(C)OC(=O)CCCCC(=O)O` (stereo not given), the Potency result was “inactive”.

`CCOC(=O)NNc1ccc(N(CC)CC(C)O)nn1` (stereo not given): the Potency entry was “inactive”.

Consider `CC1=CCC(=C(C)C)CC1`, for which the Potency entry was “inactive”.

Regarding `O=C1CCc2cc(OCCCCc3nnnn3C3CCCCC3)ccc2N1`, the Potency entry was “inactive”.

On to `CCCCCCCCCCCCCCCC[N+](C)(C)CC`, for which the Potency was 43.8 µM (active) and 23.9 µM (active).

In the case of `CCC(CC)C(C)CCOC(C)=O` (stereo not given), the Potency result was “inactive”.

On to `O=c1[nH]c2ccccc2n1CCCN1CCN(C(c2ccccc2)c2ccccc2)CC1`, for which the Potency entry was “inactive”.

For `O=C1C(c2[nH]c3ccc(S(=O)(=O)O)cc3c2O)=Nc2ccc(S(=O)(=O)O)cc21`, the Potency result was “inactive”.

In the case of `Nc1ccc(NCCO)c([N+](=O)[O-])c1`, the Potency result is “inactive”.
